Source: PubChem (Sanford-Burnham Center for Chemical Genomics)
CYP2C19 inh: blockers of cytochrome P450 2C19 activity – biochemical, luminescence, ADME assay, primary screen. CYP2C19 Supersomes, luciferin-H EGE luminescence, 30 min. inhibition, % at 5 µM. 96,000 tested, 21% active;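 active = CYP2C19 inhibition above a set limit at 5 µM in the primary screen, cut at about 50% in these data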;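 also: plate controls were negative control wells for no effect and 2.5 mM tranylcypromine positive control for full effect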
Target sequence (P33261 whole entry, looked up): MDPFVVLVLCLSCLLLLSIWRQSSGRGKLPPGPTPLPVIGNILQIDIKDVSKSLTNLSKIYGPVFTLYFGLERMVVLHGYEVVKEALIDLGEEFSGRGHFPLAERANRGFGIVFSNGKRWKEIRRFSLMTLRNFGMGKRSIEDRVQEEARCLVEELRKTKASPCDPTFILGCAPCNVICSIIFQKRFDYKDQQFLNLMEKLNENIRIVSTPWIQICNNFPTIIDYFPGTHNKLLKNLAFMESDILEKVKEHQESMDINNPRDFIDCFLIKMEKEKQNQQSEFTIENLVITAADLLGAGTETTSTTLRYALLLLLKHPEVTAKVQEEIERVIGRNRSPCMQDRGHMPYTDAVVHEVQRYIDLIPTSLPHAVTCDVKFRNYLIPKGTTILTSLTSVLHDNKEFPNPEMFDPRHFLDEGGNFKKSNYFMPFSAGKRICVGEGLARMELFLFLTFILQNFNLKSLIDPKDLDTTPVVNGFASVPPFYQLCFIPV
CYP2C19 act: human CYP2C19 activators, primary screen, biochemical, luminescence; Cytochrome P450 2C19 (Homo sapiens), P33261; recombinant CYP2C19, luciferin-H EGE luminescence; stronger effect = higher value; 0 = fully inhibited enzyme, 1 = untreated enzyme; activation factor at 5 µM; 96,000 tested, under 10 active; AID 1025, 2008;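 active = activation factor of at least 2 at 5 µM in the primary screen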;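 also: 0 = wells with 2.5 mM tranylcypromine and 1 = vehicle-only wells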
CYP2C9 inhib: blockers of cytochrome P450 2C9 activity – biochemical, luminescence, ADME assay, primary screen; P11712; CYP2C9 Supersomes, luciferin-H conversion; inhibition, % at 5 µM; 96,000 tested, 20% active; AID 777, 2007;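 active = blocking of liver enzyme CYP2C9 beyond about 50% at 5 µM, limit read from the data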
CYP2C9 act: human CYP2C9 activators, primary screen, biochemical, luminescence; Cytochrome P450 2C9 (Homo sapiens), P11712; recombinant CYP2C9, luciferin-H conversion; stronger effect = higher value; factor 1 = untreated enzyme, 0 = blocked; activation factor at 5 µM; 96,000 tested, 1.4% active;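 active = activation factor of 2 or more for CYP2C9 at a 5 µM dose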;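 also: 0 = sulfaphenazole-blocked wells and 1 = vehicle-only wells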
The depositor's hits bear a star. Shown are actives, neighbours in structure and some others; about 31% of the full set was active somewhere.

For OC(COc1ccc2ccccc2c1)CN1CCCC1 (stereo not given) the results were CYP2C19 inh -3, CYP2C19 act 1, CYP2C9 inhib 5 and CYP2C9 act 0.9.
`COc1ccc(Br)cc1C1SCCN1S(C)(=O)=O` (stereo not given) gave CYP2C19 inh 50, CYP2C19 act 0.5, CYP2C9 inhib 3 and CYP2C9 act 1.
O=C(CCC1CCCCC1)Nc1ncn[nH]1 was read as CYP2C19 inh 6, CYP2C19 act 0.9, CYP2C9 inhib -8 and CYP2C9 act 1.1.
For c1ccc(-c2nn3c(Cn4nnc5ccccc54)nnc3s2)nc1 the results were CYP2C19 inh 78*, CYP2C19 act 0.2, CYP2C9 inhib 39 and CYP2C9 act 0.6.
`COC(=O)c1cc(S(=O)(=O)n2nc(C)c(Br)c2C)c(Cl)cc1Cl` gave CYP2C19 inh 73*, CYP2C19 act 0.3, CYP2C9 inhib 27 and CYP2C9 act 0.7.
For NNc1nnc(-c2ccccc2)c(-c2ccccc2)n1 the results were CYP2C19 inh 88*, CYP2C19 act 0.1, CYP2C9 inhib 79* and CYP2C9 act 0.2.
`CC(C)(C)N(Cc1ccccc1)C(=O)CSc1nc2ccccc2c(=O)[nH]1` gave CYP2C19 inh 66*, CYP2C19 act 0.3, CYP2C9 inhib 82* and CYP2C9 act 0.2.
For COC(=O)c1ccc(CSc2nc(-c3ccccc3)cs2)o1 the results were CYP2C19 inh 25, CYP2C19 act 0.8, CYP2C9 inhib 56* and CYP2C9 act 0.4.
`Nc1nnc(SCC(=O)c2ccc3ccccc3c2)s1` gave CYP2C19 inh 78*, CYP2C19 act 0.2, CYP2C9 inhib 38 and CYP2C9 act 0.6.
Screening COc1ccc(N(CC(=O)NCc2ccccc2)S(=O)(=O)c2c(C)noc2C)cc1 returned CYP2C19 inh 91*, CYP2C19 act 0.1, CYP2C9 inhib 44 and CYP2C9 act 0.6.
`c1ccc(Cc2nnc3sc(Nc4ccccc4)nn23)cc1` gave CYP2C19 inh -4, CYP2C19 act 1, CYP2C9 inhib -1 and CYP2C9 act 1.
Screening COc1ccc(CNc2nc3c(c(C(F)(F)F)n2)CCCCC3)cc1 returned CYP2C19 inh 31, CYP2C19 act 0.7, CYP2C9 inhib 53* and CYP2C9 act 0.5.
Cc1noc(C)c1CSc1nnc2scc(-c3ccccc3)n12 was read as CYP2C19 inh 10, CYP2C19 act 0.9, CYP2C9 inhib 9 and CYP2C9 act 0.9.
For Cc1noc(C)c1S(=O)(=O)N1CCC(C(=O)N2CCC(N3CCCCC3)CC2)CC1 the results were CYP2C19 inh 18, CYP2C19 act 0.8, CYP2C9 inhib 3 and CYP2C9 act 1.
For CCN(CC)S(=O)(=O)c1cc(NC(=O)C(=O)c2c(-c3ccccc3)cc3ccccn23)ccc1C the results were CYP2C19 inh 43, CYP2C19 act 0.6, CYP2C9 inhib 54* and CYP2C9 act 0.5.
`CCCc1cc(=O)n2[nH]c(CCc3ccccc3)nc2n1` gave CYP2C19 inh 6, CYP2C19 act 0.9, CYP2C9 inhib 52* and CYP2C9 act 0.5.
Screening O=C(Cc1c(F)cccc1Cl)Nc1ccon1 returned CYP2C19 inh 23, CYP2C19 act 0.8, CYP2C9 inhib 78* and CYP2C9 act 0.2.
`O=S(=O)(NCc1ccccc1)c1cccc(S(=O)(=O)N2CCOCC2)c1` gave CYP2C19 inh 64*, CYP2C19 act 0.4, CYP2C9 inhib 42 and CYP2C9 act 0.6.
O=C(CSc1nnc(-c2cccnc2)n1Cc1ccco1)c1ccccc1 was read as CYP2C19 inh 24, CYP2C19 act 0.8, CYP2C9 inhib 19 and CYP2C9 act 0.8.
For CCN(CC(=O)Nc1ccc2c(c1)OCCO2)C(=O)CC1CCCC1 the results were CYP2C19 inh 41, CYP2C19 act 0.6, CYP2C9 inhib 44 and CYP2C9 act 0.6.
For COc1ccc(C2C(C#N)=C(N)OC3=C2C(=O)CCC3)c(OC)c1OC (stereo not given) the results were CYP2C19 inh 20, CYP2C19 act 0.8, CYP2C9 inhib 22 and CYP2C9 act 0.8.
Screening O=C(Nc1ccccc1N(C(=O)c1ccco1)S(=O)(=O)c1cccs1)c1ccco1 returned CYP2C19 inh 29, CYP2C19 act 0.7, CYP2C9 inhib 75* and CYP2C9 act 0.3.
For CCSc1nc2cc(OC)c(OC)cc2c(=O)n1CC the results were CYP2C19 inh 36, CYP2C19 act 0.6, CYP2C9 inhib 52* and CYP2C9 act 0.5.
Screening COc1ccc(-n2c(CNC(=O)c3ccc(S(=O)(=O)N4CCCC4)cc3)n[nH]c2=S)cc1 returned CYP2C19 inh 10, CYP2C19 act 0.9, CYP2C9 inhib 17 and CYP2C9 act 0.8.
Cc1ccc(NC2=NC(c3ccccc3)n3c(nc(C)cc3=O)N2)c(C)c1 (stereo not given) was read as CYP2C19 inh 83*, CYP2C19 act 0.2, CYP2C9 inhib 36 and CYP2C9 act 0.6.
COc1cc(CNCCc2c[nH]c3ccccc23)ccc1OCc1ccccc1F was read as CYP2C19 inh 37, CYP2C19 act 0.6, CYP2C9 inhib 11 and CYP2C9 act 0.9.
`Cc1nn(-c2ccccc2)c2sc(C(=O)OCc3nnc(-c4ccccc4)o3)cc12` gave CYP2C19 inh 2, CYP2C19 act 1, CYP2C9 inhib 55* and CYP2C9 act 0.5.
`CC1CCCC(C)N1CC(O)COc1ccc(Cl)cc1` (stereo not given) gave CYP2C19 inh 25, CYP2C19 act 0.7, CYP2C9 inhib -10 and CYP2C9 act 1.1.
CS(=O)(=O)N(CC(=O)NC1CCCC1)Cc1ccc(Cl)cc1 was read as CYP2C19 inh 58*, CYP2C19 act 0.4, CYP2C9 inhib 26 and CYP2C9 act 0.7.
Screening Cc1ccc(-c2nc3ncccn3c2NC2CCCCC2)o1 returned CYP2C19 inh 2, CYP2C19 act 1, CYP2C9 inhib -28 and CYP2C9 act 1.3.
C/C(=N\N=C(/N)SC1CC(=O)N(c2ccccc2)C1=O)c1cccs1 (stereo not given) was read as CYP2C19 inh 29, CYP2C19 act 0.7, CYP2C9 inhib 56* and CYP2C9 act 0.4.
Screening N#CC1=C(SCc2ccccc2Cl)NC(=O)C(C(N)=O)C1 (stereo not given) returned CYP2C19 inh -5, CYP2C19 act 1.1, CYP2C9 inhib -7 and CYP2C9 act 1.1.
`Cc1cc(NC(=O)Cn2c(=O)n(Cc3ccccc3)c(=O)c3ccccc32)no1` gave CYP2C19 inh 23, CYP2C19 act 0.8, CYP2C9 inhib 18 and CYP2C9 act 0.8.
Cc1cc(C)nc(SCc2nnc(SCc3ccccc3Cl)o2)n1 was read as CYP2C19 inh 78*, CYP2C19 act 0.2, CYP2C9 inhib -29 and CYP2C9 act 1.3.
For O=C(NC1CCCC1)c1noc2c1CCCCC2 the results were CYP2C19 inh 42, CYP2C19 act 0.6, CYP2C9 inhib 30 and CYP2C9 act 0.7.
